Rows were chosen to be rich in hits. Some 11% of all compounds tested hit in one or more screens of this group.
USP17 block: inhibitors of human USP17 deubiquitinase | Ubiquitin carboxyl-terminal hydrolase 17-like protein 5 (Homo sapiens), A8MUK1 | purified USP17, Ub-rhodamine cleavage fluorescence, 3 h | inhibition, % at 50 µM | hit rate 6.5% among 47,000 | AID 1645855, 2021
OTUD3 inh: inhibitors of human OTUD3 deubiquitinase; OTU domain-containing protein 3 (Homo sapiens), Q5T2D3; purified OTUD3, Ub-rhodamine fluorescence, 2 h; inhibition, % at 25 µM; hit rate 0.7% among 47,000; AID 1645858, 2021
Target sequence (Q5T2D3 whole entry, looked up, the tested form may be a part): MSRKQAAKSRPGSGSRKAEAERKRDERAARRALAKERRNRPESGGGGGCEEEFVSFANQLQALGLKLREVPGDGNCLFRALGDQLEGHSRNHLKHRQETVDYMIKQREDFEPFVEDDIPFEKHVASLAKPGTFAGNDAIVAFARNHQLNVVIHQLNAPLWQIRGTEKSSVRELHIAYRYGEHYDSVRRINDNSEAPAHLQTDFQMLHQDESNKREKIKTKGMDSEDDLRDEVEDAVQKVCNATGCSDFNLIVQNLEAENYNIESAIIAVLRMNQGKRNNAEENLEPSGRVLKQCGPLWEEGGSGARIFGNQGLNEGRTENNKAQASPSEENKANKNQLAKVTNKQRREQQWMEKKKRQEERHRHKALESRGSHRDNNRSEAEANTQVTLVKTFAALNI
USP30 block: inhibitors of human USP30 deubiquitinase; Ubiquitin carboxyl-terminal hydrolase 30 (Homo sapiens), Q70CQ3; purified USP30, Ub-rhodamine cleavage fluorescence; inhibition, % at 25 µM; hit rate 5.3% among 47,000; AID 1645860, 2021
USP28 inh: inhibitors of human USP28 deubiquitinase; Ubiquitin carboxyl-terminal hydrolase 28 (Homo sapiens), Q96RU2; purified USP28, Ub-rhodamine cleavage fluorescence, 30 min; inhibition, % at 25 µM; hit rate 3% among 47,000; AID 1645857, 2021
* = called active by the depositor. Cut-off read from the data, not from the text of the source: active = inhibition above about 30%; inactive = the rest.

Screening COC(=O)c1cc2cc(NC(=O)c3cccc(Cl)c3)ccc2s1 returned USP17 block 26.2, OTUD3 inh -4.0, USP30 block 36.4* and USP28 inh -8.2.
For Cc1ccc(Nc2nc(C(=O)NCc3ccccc3)cc3occc23)cc1 the results were USP17 block 31.5*, OTUD3 inh -6.8, USP30 block -63.6 and USP28 inh 0.1.
Screening Cc1cnc(C2COCCN2C(=O)c2ccc3[nH]c(C)c(C)c3c2)[nH]1 (centres undefined) returned USP17 block 9.5, OTUD3 inh 10.2, USP30 block 23.0 and USP28 inh 9.7.
`O=C(COC(=O)c1cc2ccccc2oc1=O)Nc1ncccn1` gave USP17 block -68.3, OTUD3 inh -52.5, USP30 block -237.1 and USP28 inh -68.1.
Screening COc1ccc(-c2cc(C(=O)NC3CC3)nn2C2CCS(=O)(=O)C2)cc1 (centres undefined) returned USP17 block 5.7, OTUD3 inh 4.3, USP30 block 16.8 and USP28 inh 0.0.
O=C(NCCc1nc2ccccc2[nH]1)c1cc2ccccc2o1 was read as USP17 block -2.0, OTUD3 inh -4.5, USP30 block -3.4 and USP28 inh 3.7.
For Cc1cc(=O)n(C)c2c(O)c3c(cc12)c(C)cc(=O)n3C the results were USP17 block 77.2*, OTUD3 inh 57.0*, USP30 block 4.0 and USP28 inh 69.5*.
Cc1ccc(-n2nnc(C(=O)NC(C)C)c2C2CC2)cc1 was read as USP17 block 0.1, OTUD3 inh 2.1, USP30 block -8.3 and USP28 inh 0.3.
`O=C(Cn1cnc2cc([N+](=O)[O-])ccc2c1=O)Nc1ccc2c(c1)OCCO2` gave USP17 block -2.7, OTUD3 inh -12.6, USP30 block -25.9 and USP28 inh 13.7.
`O=C(O)c1cccc(S(=O)(=O)NCc2ccc3c(c2)OCO3)c1` gave USP17 block 8.8, OTUD3 inh 15.9, USP30 block 35.0* and USP28 inh 9.1.
Screening COc1ccccc1CNC(=O)c1cc(C2CC2)nc2c1cnn2C(C)C returned USP17 block -25.2, OTUD3 inh -8.1, USP30 block -39.9 and USP28 inh -10.5.
O=C(Cn1c(=O)n(Cc2ccccc2)c(=O)c2ncccc21)N1CCCc2ccccc21 was read as USP17 block -2.7, OTUD3 inh -14.6, USP30 block -9.5 and USP28 inh -7.6.
COc1ccc(C(=O)Nc2cc(-c3ccccn3)no2)c(OC)c1 was read as USP17 block 32.8*, OTUD3 inh 9.7, USP30 block 9.7 and USP28 inh 4.9.
For Cc1cc(O)c(C(c2ccccc2F)c2c(O)cc(C)[nH]c2=O)c(=O)[nH]1 the results were USP17 block -4.6, OTUD3 inh -0.2, USP30 block 12.5 and USP28 inh -1.9.
COc1ccccc1C(=O)Nc1nc2ccccc2n1CCOc1ccccc1 was read as USP17 block -30.7 and OTUD3 inh 0.0.
`Cn1nc(-c2nc(-c3ccccc3)no2)c2c1CCN(C(=O)C1CCC1)C2` gave USP17 block 1.9, OTUD3 inh -6.3, USP30 block 5.8 and USP28 inh 8.9.
`O=C(NCc1ccccc1Cl)c1cc(S(=O)(=O)N2CCC3(CC2)OCCO3)ccc1F` gave USP17 block 4.2, OTUD3 inh -2.1, USP30 block 0.2 and USP28 inh 15.8.
`COc1ccc(OC)c(NC(=O)C2c3ccccc3C(=O)N(C3CCCC3)C2c2cccs2)c1` (centres undefined) gave USP17 block -1.5, OTUD3 inh 0.1, USP30 block 4.4 and USP28 inh -4.9.
`O=C1Cc2cc(S(=O)(=O)N3CCC([C@@H]4NC(=O)N[C@H]5OCCC[C@H]54)CC3)ccc2N1` gave USP17 block 3.2, OTUD3 inh 7.1, USP30 block -72.2 and USP28 inh 2.4.
O=C(CSc1nc2ccccc2[nH]1)N1CCN(S(=O)(=O)/C=C/c2ccccc2)CC1 was read as USP17 block 36.0*, OTUD3 inh 13.0, USP30 block 31.1* and USP28 inh 13.1.
For O=C(NC1CCCCC1)c1c(-c2ccccc2)c2c3n(c(-c4ccc(Cl)cc4)cn13)CCCC2 the results were USP17 block -18.2, OTUD3 inh -28.9, USP30 block -263.9 and USP28 inh -31.3.
For CCn1c(=O)c2cc(C(=O)Nc3ccc(OC)c(OC)c3)nn2c2ccccc21 the results were USP17 block -11.0, OTUD3 inh -6.1, USP30 block -5.7 and USP28 inh 0.0.
`CCOc1ccccc1NC(=O)Cn1c(=O)n(CCC(=O)NC2CCCC2)c(=O)c2ccccc21` gave USP17 block 41.4*, OTUD3 inh 16.7, USP30 block 7.8 and USP28 inh 5.3.
For CCCn1c(=O)c2cc(C(=O)Nc3ccccc3)nn2c2ccccc21 the results were USP17 block 30.6*, OTUD3 inh 0.1, USP30 block 0.0 and USP28 inh -2.2.
Screening COc1ccc(C(=O)NCc2csc3ccccc23)cc1 returned USP17 block 23.9, OTUD3 inh 25.2, USP30 block 64.2* and USP28 inh 34.7*.
Screening CSc1nc2nc(C)c(C/C=C/c3ccccc3)c(=O)n2[nH]1 returned OTUD3 inh 25.3, USP30 block 39.5* and USP28 inh 14.3.
Cc1cccc(NC(=O)Nc2ccc(C)n(CC(=O)Nc3ccccc3)c2=O)c1 was read as USP17 block 60.9*, OTUD3 inh -16.3, USP30 block 41.2* and USP28 inh 40.3*.
`Cc1cccc(C(=O)Nc2cccc(SC(C(=O)Nc3ccc(O)c(C(=O)O)c3)c3ccccc3)c2)c1` (centres undefined) gave USP17 block 29.4, OTUD3 inh 8.0, USP30 block 6.1 and USP28 inh 51.9*.
CCc1cc(C(=O)c2ccc(OC)cc2)c(NC(=O)CN2CCCCC2)s1 was read as USP17 block 4.7, OTUD3 inh 28.3, USP30 block 73.9* and USP28 inh 18.6.
Screening CCCN1CCN(S(=O)(=O)c2cc(-c3nnc(C)o3)co2)CC1 returned USP17 block -0.2, OTUD3 inh -1.1, USP30 block -8.0 and USP28 inh -9.3.
Cc1ccc(C(=O)O)cc1NC(=O)C(Sc1cccc(NC(=O)c2cccc(Cl)c2)c1)c1ccccc1 (centres undefined) was read as USP17 block 84.7*, OTUD3 inh 28.7, USP30 block 91.1* and USP28 inh 46.7*.
For Cn1nc(-c2nc(-c3ccccc3)no2)c2c1CCN(C(=O)C1CCCC1)C2 the results were USP17 block 64.2*, OTUD3 inh 5.4, USP30 block -14.9 and USP28 inh -6.2.
Screening Cc1cc(=O)sc2c1c(C)nn2-c1ccccc1 returned USP17 block 31.1*, OTUD3 inh 18.9, USP30 block 13.8 and USP28 inh 30.1*.
`FC(F)(F)c1cc(-c2ccccc2)nc2nc(Nc3ccccc3)sc12` gave USP17 block -48.0, OTUD3 inh -38.0, USP30 block -111.5 and USP28 inh -37.4.
`COc1cccc(-c2cc(C(=O)Nc3cc(C)n(Cc4ccc(Cl)cc4)n3)no2)c1` gave USP17 block 20.1, OTUD3 inh 27.0, USP30 block 75.3* and USP28 inh 12.8.

Screens from PubChem.
